An excerpt weighted towards active compounds, which were near 3.7% of everything screened.
GDH-TPI counter-1: GDH-TPI coupling enzyme inhibitors, primary screen, artefact control for M. tuberculosis FBA inhibitor project, biochemical, absorbance, full deck; GDH-TPI coupled enzyme counterscreen, NADH absorbance; inhibition, % at 4.8 µM; 360,000 compounds, 1.2% hits; in the data active means inhibition above about 30%;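 further: 0% = DMSO wells and 100% = wells lacking the enzyme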
Mtb UGM inh: M. tuberculosis UGM enzyme inhibitors, primary screen, biochemical, fluorescence polarization, single point; UDP-galactopyranose mutase (Mycobacterium tuberculosis (strain ATCC 25618 / H37Rv)), …; purified UGM, fluorescence polarization probe displacement; inhibition, % at 10 µM; 320,000 compounds, 0.06% hits; in the data active means inhibition above about 10%, passing the limit was not always enough; inconclusive means no clear call, values can overlap the other calls
Target sequence (P9WIQ1 whole entry, looked up): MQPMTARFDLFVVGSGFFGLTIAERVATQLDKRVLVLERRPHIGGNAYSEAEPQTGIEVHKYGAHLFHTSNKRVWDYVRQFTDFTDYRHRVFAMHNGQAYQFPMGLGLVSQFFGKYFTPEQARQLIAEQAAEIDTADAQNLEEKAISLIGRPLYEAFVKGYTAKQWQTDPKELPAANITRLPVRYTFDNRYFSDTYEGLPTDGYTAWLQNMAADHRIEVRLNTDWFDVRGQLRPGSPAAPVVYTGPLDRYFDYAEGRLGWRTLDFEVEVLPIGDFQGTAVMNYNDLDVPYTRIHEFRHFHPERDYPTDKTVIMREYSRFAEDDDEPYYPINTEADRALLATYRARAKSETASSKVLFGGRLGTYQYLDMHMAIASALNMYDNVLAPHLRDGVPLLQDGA
FadD28 binding: inhibitors of FadD28 bisubstrate probe binding, primary screen, biochemical, fluorescence polarization, single point | Mycobacterium tuberculosis FadD28 fatty-acid-AMP ligase | inhibition, % at 12.5 µM | 360,000 compounds, 0.22% hits; in the data active means inhibition above about 8.5%, passing the limit was not always enough; inconclusive means no clear call, values can overlap the other calls
Rv3671c inh: Rv3671c serine protease inhibitors, primary screen, biochemical, fluorescence polarization, M. tuberculosis H37Rv | 320,000 compounds, 0.048% hits | P9WHR9 | AID 2606, 2010 | inhibition, % at 5.96 µM; in the data active means inhibition above about 38%;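 further: extracellular domain of Rv3671c used as enzyme; 0% = enzyme with DMSO and 100% = no enzyme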
Mtb FBA inh: Mtb FBA enzyme inhibitors, primary screen, biochemical, fluorescence, strain H37Rv. purified M. tuberculosis FBA, fluorescence read-out. Fructose-bisphosphate aldolase (Mycobacterium tuberculosis (strain ATCC 25618 / H37Rv)), …. 360,000 compounds, 2.3% hits. inhibition, % at 1 µM;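 further: 0% = vehicle and 100% = reference inhibitor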
Mtb betalactam: beta-lactam sensitization of Mtb H37Rv, H37Rv; 330,000 compounds, 0.27% hits; inhibition, % at 25 µM; M. tuberculosis H37Rv growth with meropenem, percent inhibition; AID 434955, 2010; call rule not given here;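 further: growth measured after seven days incubation then overnight dye step; 0% = bacteria only wells and 100% = bacteria with antibiotic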
Mtb FBA confirm: M. tuberculosis aldolase blockers, biochemical, fluorescence, strain H37Rv, confirmation. shares compounds with Mtb FBA inh. purified M. tuberculosis FBA, fluorescence read-out. inhibition, % at 1 µM. 5,600 compounds, 78% hits. AID 651616, 2012;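 further: 0% = vehicle wells and 100% = reference inhibitor wells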
GDH-TPI counter-2: GDH-TPI coupling enzyme inhibitors, artefact control for M. tuberculosis FBA inhibitor project, biochemical, fluorescence, high throughput; inhibition, % at 1 µM; AID 652141, 2013; shares compounds with Mtb FBA inh; GDH-TPI coupled enzyme counterscreen; 5,600 compounds, 81% hits; in the data active means inhibition above about 10%
* marks the source's active call; other numbers are inactive results; ? = inconclusive; / = no result shown; + = active, no number. Unless noted, no stated cut-off is given here; in the data, active means inhibition above about 27%; inactive means the rest.

SMILES | GDH-TPI counter-1 | Mtb UGM inh | FadD28 binding | Rv3671c inh | Mtb FBA inh | Mtb betalactam | Mtb FBA confirm | GDH-TPI counter-2
CCOc1ccccc1NC(=O)COC(=O)C1COc2ccccc2O1 (stereo unspecified) | -4 | / | -3 | / | -4 | / | / | /
N#Cc1nc(-c2ccccc2)oc1NCCCn1ccnc1 | 11 | 2 | -1 | 2 | 100* | 1 | 139* | 89*
O=C(O)C1CC=C(Cl)CC1C(=O)NC1CCCCC1 (stereo unspecified) | 4 | 0 | 1 | -3 | 28* | -8 | 160* | 108*
O=C(O)c1ccccc1/C=N/Nc1ccc(S(=O)(=O)N2CCCC2)cc1[N+](=O)[O-] | 21 | -1 | -5 | -1 | -11 | -6 | / | /
CCOC(=O)C(NC(=O)c1ccccc1)C(C)(C)SCc1ccccc1 (stereo unspecified) | -8 | / | -3 | / | -1 | / | / | /
Cc1cccn2c(=O)c3cc(C(=O)NCc4ccco4)c(=N)n(CCc4ccccc4)c3nc12 | 4 | / | -3 | -15 | 53* | 64 | 90* | 81*
CC(=O)N1N=C(c2ccncc2)OC12CCCCCC2 | 7 | 1 | 1 | -12 | 77* | 5 | + | +
Cc1csc2ncc(C(=O)NCCC(c3ccccc3)c3ccccc3)c(=O)n12 | 19 | 0 | -6 | -10 | 34* | -9 | 101* | 57*
CN(C)S(=O)(=O)c1ccc(S(=O)(=O)Nc2ccc3c(c2)oc2ccccc23)cc1 | 9 | 0 | 0 | 1 | -1 | 6 | / | /
Cc1ccc(C(=O)NN2C(=O)C3C4C=CC(C4)[C@@H]3C2=O)cc1 (stereo partly specified) | 7 | 4 | 0 | 2 | 4 | -4 | / | /
COc1cc(CNc2ncnc3c2[nH]c2ccc(C)cc23)cc(OC)c1 | 5 | -3 | -2 | 16 | 35* | 85 | -5 | 0
CCN(CC)C(=O)c1cccc(-c2csc(C(C)(NC(C)=O)c3ccccc3)n2)c1 (stereo unspecified) | 5 | / | -2 | / | 2 | / | / | /
Fc1ccc(/C=C\c2nccc3c2[nH]c2ccccc23)cc1 | 2 | 3 | -6 | -18 | 74* | 5 | 19 | 20*
COc1ccc(OCCSCc2nnc(NC(=O)Nc3ccc(Cl)cc3)s2)cc1 | -1 | 3 | -3 | -7 | 29* | 2 | 10 | -5
CCCOc1c(Br)cc(C2C3=C(CCCC3=O)N(C)C3=C2C(=O)CCC3)cc1OC | 12 | -1 | -2 | 5 | 42* | 3 | + | +
Cc1ccc(/C=C\c2nccc3c2[nH]c2ccccc23)cc1 | 1 | -2 | -11 | -98 | 86* | 96 | 174* | 135*
COCc1cc(C)nc2sc(C(=O)Nc3nccs3)c(N)c12 | 25 | -2 | -1 | -1 | 3 | -6 | / | /
CC(C)(C)S(=O)N1Cc2cc(=O)n(Cc3ccccc3)c(CCO)c2[C@@H]1CCO (stereo partly specified) | 6 | / | -1 | / | 4 | / | / | /
O=C(N/N=C/c1cn(CCOc2ccccc2)c2ccccc12)c1ccncc1 | 9 | -3 | -2 | 2 | 0 | 98 | / | /
Cc1nc2scc(C)n2c(=O)c1S(=O)(=O)N1CCN(c2ccccc2)CC1 | 21 | -1 | 0 | 4 | 0 | 2 | / | /
O=[N+]([O-])c1cc(N=Nc2ccc3ccccc3c2)ccc1O | 3 | 1 | 1 | 2 | -1 | 7 | / | /
CCN(CC)CCN1C(=O)c2ccccc2NC1c1ccc(F)cc1 (stereo unspecified) | 13 | 1 | 0 | 5 | 45* | -5 | 129* | 117*
COc1cccc(N2CC(=O)N(NC(=O)c3sc4nc(C)cc(C)c4c3N)CC2=O)c1 | 5 | 2 | -2 | 0 | 54* | -2 | + | 175*
CCCCn1c(N)c(C(=O)NCc2cccs2)c2nc3ccccc3nc21 | 7 | 1 | 0 | -53 | 33* | 12 | 166* | 142*
CC(C)c1ccc(NC(=S)Nc2cccc3ccccc23)cc1 | 9 | 3 | -6 | -12 | 30* | 63 | 68* | 55*
SMILES | GDH-TPI counter-1 | Mtb UGM inh | FadD28 binding | Rv3671c inh | Mtb FBA inh | Mtb betalactam | Mtb FBA confirm | GDH-TPI counter-2
CN(C(=O)C1CCCO1)c1nnc(-c2ccccn2)s1 (stereo unspecified) | 10 | 3 | 0 | -2 | 68* | -7 | 160* | 146*
Cc1ccccc1C1N=C2Oc3ccccc3C=C2C(=O)N1 (stereo unspecified) | / | / | -2 | / | 96* | / | 70* | 52*
Cc1cc(=O)oc2c(C)c(OCC(=O)N3CCN(Cc4ccccc4)CC3)ccc12 | 15 | -1 | -2 | -2 | 27* | -6 | 147* | 100*
COC(=O)CNC(=O)COC(=O)c1cc(Cl)cc(Cl)c1N | -3 | 0 | -1 | 4 | 110* | 94 | + | +
CC(O)(CC(=O)O)CC(=O)O | / | 1 | / | 7 | / | -6 | / | /
CN(CC(=O)Nc1ccc(F)c(F)c1F)C(=O)c1ccc2c(c1)S(=O)(=O)N=C1CCCCCN12 | -4 | -2 | 0 | 2 | 3 | -11 | / | /
COC(=O)Cc1c(C)c2ccc(OC(=O)c3ccccc3)cc2oc1=O | 8 | 0 | 0 | 0 | 79* | 94 | 99* | 90*
COc1ccccc1C1CN(c2ccccc2)N=C1c1cccs1 (stereo unspecified) | 7 | -4 | -3 | -1 | 85* | 3 | 4 | -5
Cc1ccc2nc(-c3ccc(NC(=O)CN4C(=O)c5ccccc5C4=O)cc3)sc2c1 | 9 | -3 | -2 | 0 | 34* | 7 | -6 | -6
Cc1ccccc1OC(C)C(=O)NCc1cccnc1 (stereo unspecified) | -3 | -3 | -1 | 1 | 0 | -3 | / | /
CN1C(=S)SC(N(O)C(=O)Nc2ccccc2)C1(C)C (stereo unspecified) | -5 | -1 | 0 | 1 | 0 | 0 | / | /
Cc1cccc(-c2cc3nc(C)cc(N4CC(C)CC(C)C4)n3n2)c1 (stereo unspecified) | 10 | 0 | -2 | -1 | 67* | 9 | 56* | 30*
COC(=O)[C@@H]1C[C@@]2(Br)c3ccccc3N(S(=O)(=O)c3ccccc3)[C@H]2N1C(=O)OC | 1 | -1 | -6 | -2 | 0 | -6 | / | /
Cc1cc2nc(CS)[nH]c2cc1C | 6 | 4 | 1 | 3 | 8 | 0 | / | /
Cc1coc2c1c(C)cc1oc(=O)c(CC(=O)NCCC(=O)O)c(C)c12 | 10 | -2 | -2 | 3 | 91* | 10 | 62* | 57*
CCOC(=O)CCc1c(C)c2ccc(OCc3ccc([N+](=O)[O-])cc3)cc2oc1=O | 2 | 1 | 0 | 10 | 8 | 0 | / | /
COc1ccc(Oc2ccc(N/C=C/C(=O)C(C)(C)C)cc2)cc1 | 1 | -2 | -2 | 1 | 1 | 93 | / | /

Assay outcomes from PubChem BioAssay.
